Assay [1] concerns the target Bromodomain-containing protein 4 (Homo sapiens) (UniProt O60885). The note with it: Compound concentration 20.0 uM, Protein concentration 2.0 uM, Result type QC Liability.
The target in assay [2] is T1, Transcription intermediary factor 1-alpha (Homo sapiens) (UniProt O15164).
T1 sequence (whole entry): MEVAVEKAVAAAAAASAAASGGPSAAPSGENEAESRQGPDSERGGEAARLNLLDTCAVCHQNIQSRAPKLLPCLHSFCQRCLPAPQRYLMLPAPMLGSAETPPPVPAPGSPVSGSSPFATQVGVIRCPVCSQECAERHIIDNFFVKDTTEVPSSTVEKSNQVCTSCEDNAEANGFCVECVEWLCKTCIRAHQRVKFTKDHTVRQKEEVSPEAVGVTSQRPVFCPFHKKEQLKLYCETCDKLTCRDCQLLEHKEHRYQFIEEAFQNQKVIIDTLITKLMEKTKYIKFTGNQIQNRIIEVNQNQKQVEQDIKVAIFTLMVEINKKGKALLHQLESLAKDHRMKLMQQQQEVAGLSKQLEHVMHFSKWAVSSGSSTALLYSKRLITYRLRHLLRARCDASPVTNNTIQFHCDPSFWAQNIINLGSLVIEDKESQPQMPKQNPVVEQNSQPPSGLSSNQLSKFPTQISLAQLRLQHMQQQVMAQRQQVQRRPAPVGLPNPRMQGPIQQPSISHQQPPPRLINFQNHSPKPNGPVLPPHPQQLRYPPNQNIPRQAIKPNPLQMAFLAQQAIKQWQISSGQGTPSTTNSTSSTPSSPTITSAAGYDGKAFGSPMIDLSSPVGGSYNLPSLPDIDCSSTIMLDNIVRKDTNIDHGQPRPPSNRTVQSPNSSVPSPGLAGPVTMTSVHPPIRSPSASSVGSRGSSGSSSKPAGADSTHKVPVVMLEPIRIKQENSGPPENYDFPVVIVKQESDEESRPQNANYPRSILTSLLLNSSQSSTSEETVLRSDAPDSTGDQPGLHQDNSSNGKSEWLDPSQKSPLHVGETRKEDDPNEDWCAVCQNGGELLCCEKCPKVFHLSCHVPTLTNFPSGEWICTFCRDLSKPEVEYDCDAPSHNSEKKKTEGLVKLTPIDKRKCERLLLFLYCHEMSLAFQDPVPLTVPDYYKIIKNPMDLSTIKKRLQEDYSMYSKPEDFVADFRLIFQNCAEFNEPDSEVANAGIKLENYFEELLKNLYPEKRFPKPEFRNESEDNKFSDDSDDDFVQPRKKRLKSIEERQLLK
Particulars: Compound concentration 20.0 uM, Protein concentration 2.0 uM, Result type QC Liability.

The text below walks through data of ChEMBL document CHEMBL5308504, “Tm Shift (DSF) assay results for EUbOPEN Chemogenomics Library” (2023).

Consider `CC1CCN(C(=O)[C@@H](CCn2cccc2C#N)NS(=O)(=O)c2cccc3[nH]ccc23)CC1`, for which the ΔTm in assay [1] was -1.03 °C; in assay [2], 0.52 °C.
For the molecule `N#CN1CC[C@@H](C(=O)Nc2nc3c(s2)CN(C(=O)CN=[N+]=[N-])CC3)C1`, the ΔTm was -1.95 °C in assay [1] and -0.82 °C in assay [2].
In the same order, the values of `O=C(O)c1ccc(CN2C[C@@H]3C[C@H]2CN3Cc2ccc(Oc3ccc(-c4ncco4)cc3)cc2)cc1` are -2.1 °C and -1.06 °C.
In the same order, the values of `Cc1cc(OC2CCS(=O)(=O)CC2)cc(C)c1-c1cccc(COc2ccc(C(=O)O)c(F)c2)c1` are -3.26 °C and -2.6 °C.
The matching figures for `O=C(O)c1ccc(OCCCc2ccc(OCCCCOC3CCCCC3)cc2)c(C(=O)NC2CCCC(C(=O)O)C2)c1` (stereo not given): 0.35 °C and 0.3 °C.
Consider `CC(C)(O)[C@H]1CC[C@H](Nc2ccc3ncc(-c4cccc(C(F)(F)F)c4)n3n2)CC1`, for which the ΔTm is -0.97 °C in assay [1] and -1.82 °C in assay [2].
The matching figures for `CN1CCN(c2ccc(/C=C(\C#N)c3ccccc3Br)cc2)CC1`: -4.31 °C and -4.7 °C.
The matching figures for `Cc1[nH]nc(C(F)(F)F)c1Cc1sc2c(c1C(=O)N1C[C@](C)(O)CO1)c(=O)n(C)c(=O)n2C(C)C`: -1.28 °C and -0.8 °C.
In the same order, the values of `COc1cc(C(=O)NCCOCCOCCOCC(=O)N[C@H](C(=O)N2C[C@H](O)C[C@H]2C(=O)NCc2ccc(-c3scnc3C)cc2)C(C)(C)C)ccc1Nc1ncc(C(F)(F)F)c(Oc2cccc3c2C(=O)CC3)n1` are -0.02 °C and 2.06 °C.
As to `O=C(O)c1cc2cc(Cc3cccnc3)ccc2o1`, the ΔTm in assay [1] was -1.5 °C; in assay [2] it was -0.74 °C.
In the same order, the values of `CNc1ncc2cc(-c3ccc(-c4ncccc4F)cc3Cl)c(=O)n(C[C@H]3OC[C@H](N)CO3)c2n1` are -2.59 °C and -3.59 °C.
On to `COc1cc(C)c(S(=O)(=O)N(C)CCOCC(=O)N(C)[C@H]2CCC[C@@H](N3CCN(C)CC3)C2)c(C)c1`, for which the ΔTm in assay [1] is -1.54 °C; in assay [2], 0.17 °C.
The matching figures for `CN1CC(=O)N(C)c2cnc(Nc3ccc(NC(=O)Nc4cccc(C(=O)O)c4)cc3)nc21`: 0.02 °C and -0.69 °C.
The matching figures for `Fc1cccc(-n2cnc3c(NCc4nc5c(F)c(F)ccc5[nH]4)nc(N4CCOCC4)nc32)c1`: 0.39 °C and -0.44 °C.
The matching figures for `Cc1cn(CCN2CCN(c3ccccc3-c3cc(C#N)cc(C(=O)NCCCN4CCCC4)c3)CC2)c2ccccc12`: -2.78 °C and -1.92 °C.
Regarding `CN(C)C(=O)c1cc2cnc(Nc3ccc(N4CCN(CCCCNC(=O)COc5cccc6c5C(=O)N(C5CCC(=O)NC5=O)C6=O)CC4)cn3)nc2n1C1CCCC1` (stereo not given), the ΔTm was -0.39 °C in assay [1] and -1.79 °C in assay [2].
In the same order, the values of `NS(=O)(=O)c1ccc(Nc2nc(OCC3CCCCC3)c3nc[nH]c3n2)cc1` are 0.59 °C and -0.84 °C.
The matching figures for `Cn1cnc(Cn2ccc3ccc(CNCc4[nH]c5ccccc5c4[C@@H]4NC(=O)c5ccc(O)cc54)cc32)c1`: -1.28 °C and 0.32 °C.
In the same order, the values of `Cc1ccc(NC(=O)c2ccc3c(c2)OCCO3)cc1NC(=O)c1ccc2nc(OCCN3CCCC3)ccc2c1` are -12.8 °C and -0.86 °C.
With `CN1CCCN(C(=O)c2cccc(-c3ccc(/C=C4/C(=O)Nc5ccc(Cl)cc54)o3)c2)CC1`, the ΔTm was -4.14 °C in assay [1] and -5.43 °C in assay [2].
Turning to `COCCOCn1c(S(C)(=O)=O)nc2c1c(=O)n(C)c(=O)n2C`, the ΔTm is -12.2 °C in assay [1] and 0.18 °C in assay [2].
In the same order, the values of `CC(=O)N1CCC(c2ccc(C(=O)NC(=N)N)cc2C(F)(F)F)CC1` are -0.62 °C and 0.53 °C.
The matching figures for `CC(C)(C)c1cnc(CSc2cnc(NC(=O)C3CCNCC3)s2)o1`: 0.24 °C and -1.61 °C.
With `CCCS(=O)(=O)Nc1ccc(F)c(Nc2ncnc3cnc(-n4cnc(C)c4)nc23)c1F`, the ΔTm in assay [1] was -2.57 °C; in assay [2], -1.9 °C.
In the same order, the values of `COc1cc(C(=O)NCCOCCOCCOCCC(=O)Nc2cccc3c2C(=O)N(C2CCC(=O)NC2=O)C3=O)ccc1Nc1ncc(C(F)(F)F)c(Oc2cccc3c2C(=O)CC3)n1` (stereo not given) are -4.34 °C and 0.52 °C.
On to `Cc1csc(-c2nnc(Nc3ccc(Oc4ncccc4-c4ccnc(N)n4)cc3)c3ccccc23)c1`, for which the ΔTm in assay [1] was 11.5 °C; in assay [2], -1.04 °C.
In the same order, the values of `CN1C(=O)Cc2ccc(-c3ccc(C[C@@H](C#N)NC(=O)[C@@H]4N[C@H]5CC[C@@H]4C5)c(F)c3)cc21` are -1.1 °C and 0.19 °C.
For `CCCc1c(OCCCOc2ccc(OCC(=O)O)cc2)ccc(C(C)=O)c1O`, the shift in melting temperature (ΔTm) was -2.92 °C in assay [1] and -1.6 °C in assay [2].
In the same order, the values of `COCCN1CCN(CCn2ccc(Nc3ncc4c(n3)-c3c(nn(C)c3-c3ccccc3)C[C@H]4C)n2)CC1` are -1.68 °C and -2.88 °C.
On to `CS(=O)(=O)c1cc(C2(NC(=O)c3cncc4c3cnn4-c3ccc(F)cc3)CC2)ccn1`, for which the ΔTm in assay [1] was -1.64 °C; in assay [2], 0.27 °C.
In the same order, the values of `Cc1cc2c(cc(C(=O)N[C@H](CO)c3ccc(S(=O)(=O)CC(=O)O)cc3)n2C)c(Cl)c1Cl` are 2.14 °C and -0.18 °C.
In the case of `CC(F)(F)CN1C(=O)c2[nH]nc(-c3cccc4[nH]c(=O)oc34)c2C1c1ccc(Oc2cc(C(F)(F)F)cc(C(F)(F)F)c2)cc1` (stereo not given), the ΔTm in assay [1] is -1.07 °C; in assay [2] it was -1.2 °C.
As to `CC[C@@H](CO)Nc1nc(Nc2cccc(NC(=O)C(C)(C)C)c2)ncc1F`, the ΔTm in assay [1] was -2.22 °C; in assay [2] it was 0.33 °C.
As for `Cn1cc(Nc2nccc(N3CC4CCC(C3)N4C(=O)[C@@H]3CC3(F)F)n2)cn1`, the ΔTm in assay [1] is -1.13 °C; in assay [2], -1.71 °C.
As for `Cc1n[nH]c2ncc(C(=O)N3CCC[C@H]3c3ccc(Cl)cc3)cc12`, the values for the ΔTm in assay [1] and in assay [2] were 0 °C and -1.73 °C, respectively.
